# Source: PubChem BioAssay AID1347418 (Sanford-Burnham Center for Chemical Genomics, 2020)
# The campaign covered roughly 1,300 compounds. About 750 (58%) were called active. Some of the results follow.
# Molecular target: Sulfhydryl oxidase 1 (Homo sapiens) (UniProt O00391)
# Test: inhibition of human sulfhydryl oxidase QSOX1 – biochemical, ROS-Glo H2O2 luminescence, HTS, primary screen (AID 1347418)
# Details: recombinant QSOX1, ROS-Glo H2O2 luminescence; at 12.5 µM; active compounds read high; active = any value above zero
# Chain of Sulfhydryl oxidase 1 (Homo sapiens) (O00391 whole entry, looked up): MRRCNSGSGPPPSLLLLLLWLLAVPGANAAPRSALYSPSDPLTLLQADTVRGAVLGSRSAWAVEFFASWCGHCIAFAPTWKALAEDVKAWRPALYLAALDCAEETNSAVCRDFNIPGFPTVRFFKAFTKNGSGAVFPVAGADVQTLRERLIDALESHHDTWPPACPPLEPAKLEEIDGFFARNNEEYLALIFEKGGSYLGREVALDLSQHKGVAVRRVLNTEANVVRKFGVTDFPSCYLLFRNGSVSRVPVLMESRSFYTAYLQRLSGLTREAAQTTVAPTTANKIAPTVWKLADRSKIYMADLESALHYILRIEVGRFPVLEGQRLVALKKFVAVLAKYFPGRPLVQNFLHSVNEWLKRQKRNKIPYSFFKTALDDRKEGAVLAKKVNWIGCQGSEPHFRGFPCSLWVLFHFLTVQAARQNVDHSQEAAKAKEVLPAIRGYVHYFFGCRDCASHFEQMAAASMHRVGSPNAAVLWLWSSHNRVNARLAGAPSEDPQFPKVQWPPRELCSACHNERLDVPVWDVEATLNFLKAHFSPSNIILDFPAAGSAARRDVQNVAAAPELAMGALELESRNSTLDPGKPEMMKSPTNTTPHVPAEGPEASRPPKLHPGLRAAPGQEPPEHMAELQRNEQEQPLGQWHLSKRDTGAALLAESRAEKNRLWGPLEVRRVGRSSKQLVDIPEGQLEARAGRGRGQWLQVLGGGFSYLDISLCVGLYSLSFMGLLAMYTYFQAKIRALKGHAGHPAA
row,SMILES,inhibition
1,Nc1nc(N)c2nc(-c3ccccc3)c(N)nc2n1,-0.8% (inactive)
2,COc1cc2c(CCNC(C)=O)c[nH]c2cc1Cl,-1.4% (inactive)
3,NC[C@H](O)c1ccc(O)c(O)c1,9.5% (active)
4,CCCCc1oc2ccccc2c1C(=O)c1cc(I)c(OCCN(CC)CC)c(I)c1,-1% (inactive)
5,CCCn1c(=O)c(C)cn2nc(N)nc12,4.5% (active)
6,Cc1ccc2c(c1)C(N1CCN(C)CC1)=Nc1cccnc1N2,15.5% (active)
7,CCCCCN(C)CCC(O)(P(=O)(O)O)P(=O)(O)O,0.6% (active)
8,N[C@@H](Cc1c[nH]c2ccccc12)C(=O)O,-0.2% (inactive)
9,Cc1cc(NC2CCCCC2)nc(-n2nc(C)cc2C)n1,1.1% (active)
10,CC(C)N(CCC(=O)c1ccc2ccccc2c1)Cc1ccccc1,-1.7% (inactive)
11,Cc1ccc(=O)n(-c2ccccc2)c1,0.9% (active)
12,[N-]=[N+]=Nc1ccc(C(=O)CSC[C@H](NC(=O)CC[C@H](N)C(=O)O)C(=O)NCC(=O)O)cc1,6.8% (active)
13,C=C/C(C)=C/[C@@]1(C)SC(=O)C(C)=C1O,-4.2% (inactive)
14,CCOC(=O)N1CCN(/[N+]([O-])=N/Oc2ccc([N+](=O)[O-])cc2[N+](=O)[O-])CC1,-34% (inactive)
15,O=C1O/C(=C/Br)CCC1c1cccc2ccccc12 (stereo unspecified),2.5% (active)
16,CC1COc2c(N3CCN(C)CC3)c(F)cc3c(=O)c(C(=O)O)cn1c23 (stereo unspecified),-1.5% (inactive)
17,NCCS(=O)(=O)O,-4.9% (inactive)
18,CN1C2CCC1CC(OC(c1ccccc1)c1ccccc1)C2 (stereo unspecified),-10.1% (inactive)
19,CCCCCCC/C=C\CCCCCCCCC(=O)O,-3.4% (inactive)
20,N[C@H](C(=O)O)[C@H]1C[C@@H]1C(=O)O,0.2% (active)
21,CN1CCc2cc(NC(=O)Nc3cccnc3)ccc21,7.1% (active)
22,Cc1cccc(-c2[nH]c(C(C)(C)C)nc2-c2ccc3nccnc3c2)n1,6% (active)
23,CCc1ccc(/C=C2/SC(=S)NC2=O)cc1,-3% (inactive)
24,CNC1(C)C2CCC(C2)C1(C)C (stereo unspecified),-2% (inactive)

row,SMILES,inhibition
1,CSC(N)=NCCC[C@H](N)C(=O)O,1.7% (active)
2,CC(CN(C)C)CN1c2ccccc2CCc2ccccc21 (stereo unspecified),2% (active)
3,C#CCn1c(=O)c2c(ncn2C)n(C)c1=O,-0.9% (inactive)
4,CN(C)c1nc(N)c(C(=O)N=C(N)N)nc1Cl,0.7% (active)
5,CN(C)C/C=C(/c1ccc(Br)cc1)c1cccnc1,2.7% (active)
6,O=[N+]([O-])c1cccc2c(Br)[nH]nc12,5.3% (active)
7,NC(Cc1ccc(Cl)cc1)C(=O)O (stereo unspecified),-3.4% (inactive)
8,COC(=O)[C@H](NC(=O)c1cc(-c2ccccc2)nc2ccccc12)c1ccccc1,4.9% (active)
9,COc1ccccc1N1CCN(CCN2C(=O)CC3(CCCC3)CC2=O)CC1,17.2% (active)
10,CNCCC(Oc1ccccc1C)c1ccccc1 (stereo unspecified),0% (inactive)
11,O=C(c1cc(O)c(O)c([N+](=O)[O-])c1)c1ccccc1F,14.2% (active)
12,CCCCNC(=O)NS(=O)(=O)c1ccc(C)cc1,-6.3% (inactive)
13,CC(C)C(=O)c1c(C(C)C)nn2ccccc12,-4.2% (inactive)
14,Cc1cn([C@H]2C=C[C@@H](CO)O2)c(=O)[nH]c1=O,0.2% (active)
15,CN(C)CCCN1c2ccccc2CCc2ccc(Cl)cc21,2.6% (active)
16,CCOC(=O)C1=C(C)NC(C)=C(C(=O)OCC)C1c1c(F)c(F)c(F)c(F)c1F,-3.2% (inactive)
17,NC1CCN(c2cccc(Cl)n2)CC1,-5.8% (inactive)
18,C[N+](C)(C)CCOP(=O)(O)OP(=O)([O-])OC[C@H]1O[C@@H](n2ccc(N)nc2=O)C(O)[C@H]1O (stereo partly specified),-0.3% (inactive)
19,c1ccc(C(NCc2cccnc2)(c2ccccc2)c2ccccc2)cc1,-3.5% (inactive)
20,C=C1C[C@@]23CC[C@H]4[C@@](C)(CCC[C@@]4(C)C(=O)OC4OC(CO)C(O)C(O)C4O)[C@@H]2CCC1(OC1OC(CO)C(O)C(O)C1OC1OC(CO)C(O)C(O)C1O)C3 (stereo partly specified),5.4% (active)
21,CN1CCN(CC(=O)N2c3ccccc3C(=O)Nc3cccnc32)CC1,-2.7% (inactive)
22,Nc1c2c(nc3ccccc13)CCCC2O (stereo unspecified),-1% (inactive)
23,Nc1nc(N)c2nc(CNc3ccc(C(=O)NC(CCC(=O)O)C(=O)O)cc3)cnc2n1 (stereo unspecified),0.7% (active)
24,CN1C(=O)CC[C@H]1c1cccnc1,-4% (inactive)

row,SMILES,inhibition
1,CCCCOC(=O)NS(=O)(=O)c1sc(CC(C)C)cc1-c1ccc(Cn2c(CC)nc3c(C)cc(C)nc32)cc1,2.7% (active)
2,O=C(O)C1CCCN(CCC=C(c2ccccc2)c2ccccc2)C1 (stereo unspecified),-3.9% (inactive)
3,CCN(CC)CCNC(=O)c1ccc(NS(C)(=O)=O)cc1,-0.3% (inactive)
4,CC(C)(C)C(=O)Oc1ccc(S(=O)(=O)Nc2ccccc2C(=O)NCC(=O)O)cc1,-1% (inactive)
5,COc1cc(Cc2cnc(N)nc2N)cc(OC)c1OC,0.5% (active)
6,NNc1nncc2ccccc12,26.1% (active)
7,CN1CCC(=C2c3ccccc3CC(=O)c3sccc32)CC1,0.8% (active)
8,O=C(O)/C=C/c1ccc(O)c(O)c1,9.6% (active)
9,NC(Cc1cccc(-c2ccccc2CP(=O)(O)O)c1)C(=O)O (stereo unspecified),-2% (inactive)
10,CC12CC3CC(C)(C1)CC(N)(C3)C2,3.5% (active)
11,Nn1nnc2ccccc21,0.7% (active)
12,Cn1c(=O)c2c(ncn2C)n(C)c1=O,-0.6% (inactive)
13,NCCCC(N)(C(=O)O)C(F)F (stereo unspecified),-2.3% (inactive)
14,COc1cc(C(O)C(=O)O)ccc1O (stereo unspecified),1.1% (active)
15,CCC1(C)CC(=O)NC1=O (stereo unspecified),0.9% (active)
16,Cc1cc(Cn2cnc3c2C[C@@H](C(=O)O)N(C(=O)C(c2ccccc2)c2ccccc2)C3)ccc1N,0% (inactive)
17,CN(C)CCCN1c2ccccc2Sc2ccc(Cl)cc21,39.2% (active)
18,Nc1cc(=O)[nH]c(N)n1,2% (active)
19,CC12C(=O)OC(=O)C1(C)C1CCC2O1 (stereo unspecified),-4% (inactive)
20,CCCCCCCCCCC(C)(C)C(=O)Nc1c(OC)cc(OC)cc1OC,-1% (inactive)
21,COCCCC/C(=N\OCCN)c1ccc(C(F)(F)F)cc1,-2% (inactive)
22,NC1=NCC2c3ccccc3Cc3ccccc3N12 (stereo unspecified),1.4% (active)
23,O=C1C2C=CC=CC2=NC(=S)N1CCN1CCC(=C(c2ccc(F)cc2)c2ccc(F)cc2)CC1 (stereo unspecified),4.4% (active)
